ANO1 activ: mouse TMEM16A channel activation, primary screen; HEK293 TMEM16A/YFP-H148Q/I152L, iodide quench fluorescence; hits give low values; 340,000 tested, 0.3% active; B-score at 10 µM; Q8BHY3;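 active = fluorescence-ratio B-score plate-corrected deviation score at least 3 library SD below zero, with starting fluorescence score within 5 deviations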;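 note: channel opened by trigger with iodide after compound preincubation; score built on the fluorescence ratio of max minus min over baseline; more negative score means more quench and so TMEM16A activation or potentiation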
Target sequence (Q8BHY3 whole entry, looked up): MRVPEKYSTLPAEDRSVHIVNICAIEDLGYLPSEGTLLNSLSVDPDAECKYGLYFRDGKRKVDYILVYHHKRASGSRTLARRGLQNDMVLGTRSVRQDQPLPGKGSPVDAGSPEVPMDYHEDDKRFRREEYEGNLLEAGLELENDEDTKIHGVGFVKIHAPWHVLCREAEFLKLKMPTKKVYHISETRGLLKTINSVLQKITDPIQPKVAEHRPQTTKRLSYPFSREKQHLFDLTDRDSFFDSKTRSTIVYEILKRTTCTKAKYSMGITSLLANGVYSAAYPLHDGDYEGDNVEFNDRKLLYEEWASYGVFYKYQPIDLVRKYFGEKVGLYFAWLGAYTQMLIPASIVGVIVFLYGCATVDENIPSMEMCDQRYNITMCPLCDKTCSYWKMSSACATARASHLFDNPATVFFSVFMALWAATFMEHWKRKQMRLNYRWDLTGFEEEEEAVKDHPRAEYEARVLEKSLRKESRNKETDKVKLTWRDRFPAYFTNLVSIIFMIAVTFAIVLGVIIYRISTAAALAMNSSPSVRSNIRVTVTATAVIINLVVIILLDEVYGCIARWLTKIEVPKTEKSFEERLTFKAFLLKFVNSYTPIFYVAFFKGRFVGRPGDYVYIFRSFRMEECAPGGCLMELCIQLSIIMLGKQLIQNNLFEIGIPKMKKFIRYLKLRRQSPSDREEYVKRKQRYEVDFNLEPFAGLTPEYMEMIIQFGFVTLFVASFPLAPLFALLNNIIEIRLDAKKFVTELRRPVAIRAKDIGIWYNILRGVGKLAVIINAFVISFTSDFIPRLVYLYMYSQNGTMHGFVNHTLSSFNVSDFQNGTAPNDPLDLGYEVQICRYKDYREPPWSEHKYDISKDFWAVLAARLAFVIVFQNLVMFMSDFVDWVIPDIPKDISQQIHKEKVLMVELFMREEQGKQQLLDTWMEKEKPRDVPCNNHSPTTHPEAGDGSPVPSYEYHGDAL
CRFBP-R2 block: CRF-BP/CRF-R2 complex antagonism | HEK293 CRF-R2/CRF-BP, CRF-induced calcium fluorescence | inhibition, % at 11.8 µM | 350,000 tested, 0.59% active;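 active = inhibition of the ligand-induced calcium signal above about 50% at the single tested concentration, limit read from the data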
TMEM16A inh: inhibitors of mouse TMEM16A calcium-activated chloride channel | Q8BHY3 | HEK293 TMEM16A/YFP iodide influx fluorescence, ionomycin | normalized B-score (activity score, 25-100; higher = stronger inhibition) at 10 µM | 310,000 tested, 1.2% active | AID 588511;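 active = ratio plate-corrected score three or more library SD toward inhibition, starting fluorescence score within five deviations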;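 note: score derived from kinetic fluorescence span divided by baseline fluorescence per well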
MPTP inh: inhibitors of mitochondrial permeability transition pore. AID 602449. inhibition, % at 10 µM. 360,000 tested, 1.4% active. isolated mouse mitochondria, Ca2+ swelling absorbance, 30 min;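 active = inhibition of 50% or more, scaled per plate between neutral and stimulator controls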;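 note: 0% = DMSO wells given calcium and 100% = 1 mM EGTA wells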
CRFR2-BP ag: CRF-BP/CRF-R2 complex agonism | HEK293 CRF-R2/CRF-BP, calcium dye fluorescence (FLIPR); percent of saturating CRF peptide response | activation, % at 13.2 µM | 350,000 tested, 0.46% active | AID 588473;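 active = activation of at least 50%, plus an integration ratio under a set limit after plate pattern correction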;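 note: plate controls were neutral control wells without compound for no effect and CRF at EC100 for full effect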
NR3A LBD binder: NR3A (human) ligand-binding domain modulation. Tm shift relative to glycine control, % at 25 µM. 340,000 tested, 2.5% active. NR3A LBD differential scanning fluorimetry, Tm shift; 0% = protein alone, 100% = glycine-bound protein;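 active = melting temperature shift of at least 10% of the positive control shift, at one fixed dose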
An asterisk follows results filed as active; i = inactive; . = no result shown. Most compounds without a hit are left out; they make up all but 5.1% or so of the library.

SMILES	ANO1 activ	CRFBP-R2 block	TMEM16A inh	MPTP inh	CRFR2-BP ag	NR3A LBD binder
CCN(c1ccccc1)S(=O)(=O)c1c[nH]c2ccc([N+](=O)[O-])cc12	i	-16	i	29	4	3
O=C(c1cc(COc2c(F)cccc2F)on1)N1CC[C@@H]2CCCC[C@H]2C1	.	8	.	0	0	.
N#CCC(=O)N/N=C/c1cc(Br)ccc1OCc1cccc2ccccc12	i	8	i	0	3	20*
CC(C)(C)NC(=O)C[C@H]1C[C@H](C(=O)N2CCCCC2)[C@@]2(C)c3[nH]c4ccc(Cl)cc4c3CCN2C1=O	.	30	.	3	-8	0
C/C(=C\C(=O)c1ccc(Br)cc1)NCc1ccc(C)cc1	i	-9	100*	6	6	-1
Cc1nn(-c2ccccc2)nc1-c1nnc(-c2ccc(C(F)(F)F)cc2)o1	i	3	i	-1	4	-2
CC(C)(C)c1ccc(C(=O)c2cn[nH]c2-c2ccccc2O)cc1	i	-3	i	2	3	-3
Cc1cc(C)c(C(=O)C(C)OC(=O)Cn2cnc3c2c(=O)n(C)c(=O)n3C)cc1C (configuration not stated)	i	6	i	-1	0	1
NC(N)=NCCCC(NC(=O)c1ccccc1)C(=O)Nc1ccc([N+](=O)[O-])cc1 (configuration not stated)	i	-5	i	1	0	16*
O=C(Nc1cccc(Cl)c1)c1ccc(S(=O)(=O)NCC2CCCO2)cc1 (configuration not stated)	i	-14	i	0	7	21*
CNC(=S)Nc1cccc([N+](=O)[O-])c1	i	18	i	2	0	1
Cc1ccn2cc(-c3cccc(NC(=O)c4cccs4)c3)nc2c1	i	-1	i	1	-5	1
CCOC(=O)CC(=O)CSc1nc2c(c(C)c1C#N)CCC2	i	13	i	-3	-6	20*
O=C(O)C1=C[C@@H](c2ccc(Br)cc2)C[C@@H](OCc2ccc(CO)cc2)O1	i	76*	i	0	-1	2
O=C(O)c1nc2nc(Cl)c(Cl)nc2[nH]1	i	6	i	0	0	14*
CCCCCN(C(=O)CCC(=O)OCC(=O)c1ccc(CCC)cc1)c1c(N)n(CCCC)c(=O)[nH]c1=O	i	17	i	-1	1	-4
CCOC(=O)C1=C(COc2ccccc2)NC(=O)NC1c1cccc([N+](=O)[O-])c1 (configuration not stated)	i	-2	i	-1	-2	0
COc1cc(NS(=O)(=O)c2ccc(NC(C)=O)cc2)nc(OC)n1	i	29	i	0	1	-2
Cc1nnc(NC(=O)CSc2nnc(Cc3ccccc3)n2-c2ccccc2)s1	i	81*	i	-4	-3	0
O=C(COCc1ccccc1)N[C@@H]1c2ccccc2CC[C@@H]1OCc1ccccc1	.	4	.	-2	4	17*
CCC(=O)Nc1cc(Cl)ccc1C(=O)O	i	22	i	2	0	-5
O=C(CCN1C(=O)/C(=C/c2ccc(F)cc2)SC1=S)NCCc1ccc(O)cc1	i	-18	i	7	4	16*
CN(C)c1ccc2c3c(cccc13)C(=O)N(c1ccccc1)C2=O	.	.	i	.	.	.
CC(=O)c1ccc(NC(=O)C(C)Oc2ccc(N(C)S(=O)(=O)c3ccc(C)cc3)cc2)cc1 (configuration not stated)	i	11	.	2	1	-1
COc1ccc(C2CC(c3ccccc3)=NN2c2ccc(S(N)(=O)=O)cc2)cc1OC (configuration not stated)	-6.1*	-11	i	0	4	-4
SMILES	ANO1 activ	CRFBP-R2 block	TMEM16A inh	MPTP inh	CRFR2-BP ag	NR3A LBD binder
COC1=C/C(=C/c2c(N)n3c(nc2=O)sc2cc(S(C)(=O)=O)ccc23)C=CC1=O	i	-87	i	7	96*	6
Cc1c(C(=O)Nc2ccccn2)sc2nc3n(c(=O)c12)CCC3	i	1	i	0	2	-1
Cc1nnc(N/N=C/c2c[nH]c3ccccc23)[nH]c1=O	i	5	i	1	-1	25*
O=C(CCCCC(=O)Nc1c(I)cc(I)c(C(=O)O)c1I)Nc1c(I)cc(I)c(C(=O)O)c1I	i	-15	i	1	1	1
COc1cccc(CN2CCN(Cc3cc4ccccc4[nH]3)CC2CCO)c1 (configuration not stated)	i	-27	i	3	57*	2
N=c1c(S(=O)(=O)c2ccccc2)cc2c(=O)n3ccccc3nc2n1CCCN1CCOCC1	i	2	i	2	4	-1
Cn1c(=O)c(NCCO)c2c3c(cccc31)C(=O)c1ccccc1-2	i	i	i	-3	865	-386
Cc1ccccc1NC(=O)c1cccc(N2C(=O)C3CCCCC3C2=O)c1 (configuration not stated)	i	15	i	-1	3	0
COc1cc(/C=C/C(=O)CC(=O)/C=C/c2ccc(O)c(OC)c2)ccc1O	i	-188	i	7	214*	24*
Cc1ccc(S(=O)(=O)N2CCC[C@H]2C(=O)NC2=NCCS2)cc1	i	-16	.	-1	0	2
Cc1ccc(NC(=O)COc2ccccc2)cc1S(=O)(=O)N1CCCCCC1	i	6	25*	0	1	-1
CCC(C)Nc1nc(-c2ccc3c(c2)NC(=O)CO3)cs1 (configuration not stated)	i	17	i	-6	9	1
O=S(=O)(Nc1ccc(Br)cc1)c1cccc(NS(=O)(=O)c2cccs2)c1	i	-9	.	3	12	6
COc1ccc(Cc2nnc(SCC(=O)c3c(N)n(C4CC4)c(=O)[nH]c3=O)o2)cc1	i	5	.	-1	0	0
COc1cccc(N/C(SCc2ccccc2Cl)=C(/C#N)C(=O)NCc2cccs2)c1	i	-8	i	0	10	13*
O=C1c2ccccc2C(c2nnnn2-c2ccc3c(c2)OCCO3)N1Cc1ccc(F)cc1 (configuration not stated)	.	.	.	2	.	.
COn1c(-c2ccccc2)nc2c1CCc1c-2no[n+]1[O-]	i	0	i	0	-2	13*
CN(C)CCN(Cc1ccco1)S(=O)(=O)c1ccc(-c2ccc(=O)[nH]n2)s1	i	0	i	0	-2	14*
O=C(NS(=O)(=O)c1ccccc1)c1cccc(Br)c1	i	11	i	1	-1	21*
Cc1c(/C=N\NC(=O)c2c[nH]c3ccccc23)cnn1C	i	1	i	0	2	-7
CC1=C/C(=C(\c2cc(C)c(O)c(Br)c2)c2ccccc2S(=O)(=O)O)C=C(Br)C1=O	i	7	i	24	4	-3
